Results as given in the supplement of paper PMC6992640.
± gives the standard deviation of the averaged measurements.

Columns and labels:
Assay in all cases: cell viability (% of vehicle); higher = less cytotoxic
Conditions in all cases: 10 µM; 72 h
HCI01 = system: HCI01 (cells of a triple-negative basal-like breast cancer xenograft)
HCI03 = system: HCI03 (cells of an ER-positive luminal breast cancer xenograft)
HCI09 = system: HCI09 (cells of a triple-negative luminal androgen receptor type breast cancer xenograft)
HCI11 = system: HCI11 (cells of an ER-positive luminal breast cancer xenograft)
HCI13 = system: HCI13 (cells of an ER-positive luminal breast cancer xenograft)
HCI16 = system: HCI16 (cells of a triple-negative basal-like breast cancer xenograft)
UCD52 = system: UCD52 (cells of a triple-negative basal-like breast cancer xenograft)
WHIM2 = system: WHIM2 (cells of a triple-negative basal-like breast cancer xenograft)
WHIM30 = system: WHIM30 (cells of a triple-negative basal-like breast cancer xenograft)
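Also: PDX cells carrying CMV promoter-driven luciferase, viability read as total photon flux per second by IVIS imaging following D-luciferin, vehicle control 0.1% DMSO.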

Structure (SMILES) | cell viability (HCI01) | cell viability (HCI03) | cell viability (HCI09) | cell viability (HCI11) | cell viability (HCI13) | cell viability (HCI16) | cell viability (UCD52) | cell viability (WHIM2) | cell viability (WHIM30)
Cl.Cl.O=C(O)COCCN1CCN(C(c2ccccc2)c2ccc(Cl)cc2)CC1 (configuration not stated) [Cetirizine DiHCl] | 111 ± 5.7 | 118 | 98.4 ± 0.98 | 103 | 147 ± 6.2 | 116 | 78.6 ± 6.7 | 90.1 ± 1.9 | 109 ± 7.9
C.CCN1CC(CCN2CCOCC2)C(c2ccccc2)(c2ccccc2)C1=O.O (configuration not stated) [Doxapram HCl] | 102.9 ± 0.49 | 198 | 81.9 ± 14 | 101 | 91.2 ± 1.9 | 105 | 73.6 ± 5.6 | 82.8 ± 4.2 | 117 ± 11
CCCC1CC(C(=O)NC(C(C)Cl)C2OC(SC)C(OP(=O)(O)O)C(O)C2O)N(C)C1 (configuration not stated) [Clindamycin Phosphate] | 140 ± 73 | 112 | 75.6 ± 25 | 96.6 | 86.2 ± 30 | 89.1 | 73.2 ± 16 | 92.7 ± 20 | 83.5 ± 1.4
Cc1cc(C#N)cc(C)c1Oc1nc(Nc2ccc(C#N)cc2)nc(N)c1Br [Etravirine (TMC125)] | 107 ± 6.5 | 127 | 91.9 ± 4.6 | 93.4 | 86.559 ± 0.026 | 109 | 99.3 ± 18 | 92.3 ± 3.6 | 137.8 ± 0.96
Cl.O=C1OC(CN2CCOCC2)CN1N=Cc1ccc([N+](=O)[O-])o1 (configuration not stated) [Furaltadone HCl] | 75.8 ± 23 | 153 | 46.7 ± 22 | 63.7 | 94.2 ± 14 | 97 | 135 ± 13 | 42.7 ± 10 | 96 ± 4.8
CN(C)CCC(c1ccccc1)c1ccccn1.O=C(O)C=CC(=O)O (configuration not stated) [Pheniramine Maleate] | 111 ± 10 | 123 | 108 ± 34 | 101 | 94.008 ± 0.0093 | 132 | 117 ± 27 | 97.8 ± 24 | 124 ± 14
CN1CCN(c2nc(C3=C(c4c[nH]c5ccccc45)C(=O)NC3=O)c3ccccc3n2)CC1 [Sotrastaurin (AEB071)] | 134 ± 40 | 102 | 173 ± 34 | 136 | 109 ± 1.9 | 111 | 63.9 ± 1.5 | 195 ± 10 | 111 ± 6.1
CCN1CCCC1CNC(=O)c1cc(S(N)(=O)=O)ccc1OC (configuration not stated) [Levosulpiride] | 127 ± 9.1 | 126 | 99.33 ± 0.17 | 98.2 | 77.9 ± 5.7 | 134 | 93.9 ± 1.6 | 109 ± 7.3 | 100 ± 7.4
C=C1C(CO)C(O)CC1n1cnc2c(=O)nc(N)[nH]c21.O (configuration not stated) [Entecavir Hydrate] | 110 ± 5.2 | 104 | 91.1 ± 4.7 | 99.5 | 82.7 ± 5.4 | 108 | 103 ± 13 | 81.3 ± 11 | 107 ± 9.8
O=C(CCCN1CC=C(n2c(=O)[nH]c3ccccc32)CC1)c1ccc(F)cc1 [Droperidol] | 108 ± 23 | 106 | 84.4 ± 9.8 | 97.5 | 113 ± 20 | 107 | 93.1 ± 5.3 | 96.6 ± 20 | 100 ± 2.3
C=CC(=O)Nc1cccc(Nc2nc(Nc3ccc(N4CCN(C(C)=O)CC4)cc3OC)ncc2C(F)(F)F)c1 | 103 ± 4.6 | 99.9 | 63.8 ± 0.93 | 94 | 88.2 ± 3.4 | 73.3 | 64.7 ± 17 | 66.7 ± 2.6 | 99.6 ± 16
CC(O)C1C(=O)N2C(C(=O)O)=C(SC3CNC(C(=O)N(C)C)C3)C(C)C12 (configuration not stated) [Meropenem] | 103 ± 7 | 106 | 87.1 ± 6.1 | 95.1 | 98.6 ± 2.3 | 103 | 73.2 ± 6.8 | 83.4 ± 4.6 | 112 ± 5.1
CC(C)(C(=O)O)c1ccc(C(O)CCCN2CCC(C(O)(c3ccccc3)c3ccccc3)CC2)cc1.Cl (configuration not stated) [Fexofenadine HCl] | 127 ± 32 | 129 | 115 ± 1.6 | 96.4 | 131 ± 6.2 | 120 | 87.7 ± 9.4 | 84.5 ± 14 | 108 ± 14
CC(CN(C)C)CN1c2ccccc2CCc2ccccc21.O=C(O)/C=C\C(=O)O (configuration not stated) [Trimipramine (maleate)] | 99.2 ± 13 | 101 | 91.6 ± 9.4 | 69 | 92.2 ± 2.7 | 105 | 86.9 ± 1.5 | 77.6 ± 15 | 93.3 ± 1.9
CN(C)CCC=C1c2ccccc2Sc2ccc(Cl)cc21 [Chlorprothixene] | 85.8 ± 14 | 87.1 | 71.9 ± 13 | 93.9 | 105 ± 2.6 | 83.8 | 54.4 ± 2.5 | 49.9 ± 20 | 124 ± 13
NCC1OC(OC2C(CO)OC(OC3C(O)C(N)CC(N)C3OC3OC(CO)C(O)C(O)C3N)C2O)C(N)C(O)C1O.O=S(=O)(O)O (configuration not stated) [Paromomycin Sulfate] | 125 ± 32 | 133 | 88.3 ± 10 | 95 | 86.8 ± 14 | 129 | 91.82 ± 0.62 | 131 ± 48 | 111 ± 8
COc1ccc2nc(S(=O)Cc3ncc(C)c(OC)c3C)[nH]c2c1 (configuration not stated) [Omeprazole] | 127 ± 30 | 149 | 94.2 ± 5.6 | 102 | 94 ± 3.6 | 121 | 138 ± 16 | 99.8 ± 23 | 192 ± 5.1
COc1cc(C=CC(=O)N2CCN(CC(=O)N3CCCC3)CC2)cc(OC)c1OC.O=C(O)C=CC(=O)O [Cinepazide maleate] | 90.6 ± 5.7 | 130 | 94.4 ± 8.9 | 94.4 | 81.9 ± 12 | 106 | 121 ± 8.9 | 111 ± 17 | 102 ± 8.3
